# From PubChem
# The list is not random: actives were taken first. Their share in the collection is about 2.8%.
# POLK inh: qHTS for Inhibitors of Polymerase Kappa; DNA polymerase kappa (Homo sapiens), Q9UBT6; purified Pol kappa, fluorescent DNA synthesis assay, 10 min; Potency, µM (top dose mostly 107 µM), for the others: at the top dose activity, negative = inhibition, usual class: inhibitors; hit rate 0.53% among 400,000; note: potency is the fitted concentration of half-maximal effect; % is set by controls: 0 for no effect and ±100 for the full control effect
#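 10 nM Pol kappa preincubated 15 min at room temperature with compounds, then reaction started with substrate at 50 nM final. Fluorescence read kinetically at 0 and 10 min; buffer-only wells served as negative control.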
# POLH inh: qHTS for Inhibitors of Polymerase Eta. hit rate 1.2% among 390,000. Potency, µM (highest dose often 114 µM), inactives show at the highest dose activity change, negative = inhibition, usual class: inhibitors. DNA polymerase eta (Homo sapiens), Q9Y253. recombinant Pol eta, fluorescent DNA replication assay. AID 588591, 2011; note: potency is the fitted concentration of half-maximal effect; % is set by controls: 0 for no effect and ±100 for the full control effect
#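 Fluorescent replication assay: 50 nM final substrate added after a 15 min room-temperature compound preincubation with 10 nM enzyme. Signal taken at 0 min and again at 10 min.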
# WRN inhibitor: qHTS for Inhibitors of WRN Helicase. Bifunctional 3'-5' exonuclease/ATP-dependent helicase WRN (Homo sapiens), Q14191. WRN helicase unwinding, fluorescent forked duplex, kinetic. Potency, µM (highest dose often 114 µM), without a hit: at the highest dose activity change, negative = inhibition, actives largely listed as inhibitors. hit rate 0.46% among 360,000; note: potency is the fitted concentration of half-maximal effect; % is set by controls: 0 for no effect and ±100 for the full control effect; nearly all actives have a fitted effect of over 55% in size
#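 WRN at 20 nM final preincubated with compound 15 min at room temperature; reaction started with 100 nM fluorophore/quencher forked duplex oligonucleotide and 2 mM ATP final. Unwinding followed kinetically by red fluorescence (ex 525, em 598 nm).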
# Pol beta inh: qHTS Assay for Inhibitors of DNA Polymerase Beta; P06746; Potency, µM (doses to about 114 µM), without a hit: at the top dose activity change, negative = inhibition, most hits filed as inhibitors; Pol beta primer extension/strand displacement, fluorescence kinetic; hit rate 1.3% among 340,000; note: potency is the fitted concentration of half-maximal effect; % is set by controls: 0 for no effect and ±100 for the full control effect
#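 Values derive from four-parameter Hill fits of normalized kinetic data: reads at 0 and 10 min following addition of 50 nM substrate to 10 nM Pol beta preincubated 15 min with compound.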
# POLI inh: qHTS for Inhibitors of Polymerase Iota; hit rate 1% among 390,000; Pol iota fluorescent replication assay, 10 min; Potency, µM (doses to about 115 µM), for inactives: at the top dose activity, negative = inhibition, most hits filed as inhibitors; AID 588590, 2011; note: potency is the fitted concentration of half-maximal effect
#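 Pol iota at 10 nM preincubated 15 min with compounds at room temperature; reaction started with fluorescent substrate, 50 nM final. Fluorescence read kinetically at 0 and 10 min; buffer-only wells as negative control.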
# PI5P4K alpha inh: qHTS for Inhibitors of phosphatidylinositol 5-phosphate 4-kinase (PI5P4K). Phosphatidylinositol 5-phosphate 4-kinase type-2 alpha (Homo sapiens), P48426. PI5P4Kalpha enzyme, ADP-Glo luminescence, 60 min; active compounds read low. max response, %. hit rate 1.2% among 330,000. AID 652105, 2013; active = max response of -50% or lower; inconclusive = between -30% and -50%; inactive = -30% or higher; note: value at the top dose of about 77 µM; % is set by controls: 0 for no effect and ±100 for the full control effect
# Target sequence (P48426 whole entry, looked up): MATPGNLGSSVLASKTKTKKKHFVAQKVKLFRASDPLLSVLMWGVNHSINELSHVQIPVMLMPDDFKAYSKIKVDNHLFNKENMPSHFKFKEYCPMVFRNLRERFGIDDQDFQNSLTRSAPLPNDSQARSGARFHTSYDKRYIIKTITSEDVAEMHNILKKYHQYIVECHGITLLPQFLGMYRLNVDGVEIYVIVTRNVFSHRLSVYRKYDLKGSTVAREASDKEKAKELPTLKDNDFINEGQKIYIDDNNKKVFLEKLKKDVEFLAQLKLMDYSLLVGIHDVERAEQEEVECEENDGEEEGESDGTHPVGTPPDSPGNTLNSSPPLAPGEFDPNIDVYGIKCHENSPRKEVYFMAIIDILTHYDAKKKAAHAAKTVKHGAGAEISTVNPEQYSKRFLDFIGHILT
#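 Single end-point luminescence (ADP-Glo) quantified ADP from PI5P4Kalpha turnover; ATP 5 microM final, 1 h at RT, 0.1% CHAPS and 0.28 mM EGTA in HEPES pH 7.4.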
# * marks the source's active call; other numbers are inactive results; ? = inconclusive; . = not tested or not shown; [ ] = dose if it differs, or a comment. Unless noted, calls come from the whole dose curve; as a rule, active = well fitted curve in the direction sought with a large enough effect; inconclusive = small, poorly fitted or top-dose-only effect, or another doubt; inactive = no such curve, though single readings can be large; an effect the other way counts as inactive or inconclusive.
SMILES,POLK inh,POLH inh,WRN inhibitor,Pol beta inh,POLI inh,PI5P4K alpha inh
Cn1cc(/C=C2\SC(=S)N(NC(=O)c3cccc(Cl)c3)C2=O)c2ccccc21,10%,14%,20µM*,0%,20%,2
CCN(CC)c1ncnc2c1ncn2[C@H]1CN(Cc2cc(OC)c(OC)c(OC)c2)C[C@@H](CO)O1,.,.,1%,.,.,-1
CN1OC[C@@H]2CN(S(=O)(=O)c3cccc4ccccc34)[C@H](c3ccc(-c4ccccc4)cc3)C[C@@H]21,.,-22%,-1%,.,.,17
O=C(c1ccc2c3n(nc2c1)-c1ccccc1CO3)N1CCOCC1,12%,-14%,10%,-14%,26%,?
Cc1ccc(C(=O)N/N=C/c2c(O)ccc3ccccc23)cn1,-6%,50µM*,-1%[11.6 µM],50µM*,?,0
CCOC(=O)c1cnc(NCc2ccc(OC)cc2OC)c2ccccc12,-14%[60.1 µM],-17%,.,6%,89µM*,.
CCOc1ccccc1CN1CCNC(=O)C1CC(=O)NC1CCCCCCC1 (stereo not drawn),-9%,-7%,-13%,.,21%,-7
CNC(=S)N/N=C(\C)c1ccc2c(c1)OCO2,-4%,-14%,4%,-2%,22%,-65*
S=c1[nH]nc(-c2cc(-c3ccccc3)n[nH]2)n1/N=C/c1ccccc1,-18%,-1%,-5%,2%,0%,-9
Cc1c(NC(=O)COC(=O)c2ccc(Cl)nc2)c(=O)n(-c2ccccc2)n1C,3%,-3%,-1%,.,-5%,1
CCCCC1=CC2=C(c3ccco3)C(=O)C(C)(OC(=O)c3ccc(OC)cc3)C(=O)C2=CN1Cc1ccc2c(c1)OCO2 (stereo not drawn),-7%,6%,-6%[11.6 µM],35µM*,?,-30
COc1ccc(/C(C)=N/Nc2nncc3ccccc23)cc1,-4%,-20%,-2%,-24%,152%,1
S=c1[nH]nc(NCCCN2CCOCC2)s1,-8%,-3%,-6%,-18%,-6%,-69*
O=C(N/N=C/C=C/c1ccc([N+](=O)[O-])cc1)c1cccs1,-16%,?,?,7.1µM*,?,0
O=C(Nc1ccc(F)cc1)C1CCN(c2nc3ccccc3n3cccc23)CC1,-7%,-16%,.,1%,27%,.
CCOC(=O)c1c(-c2ccc(C)cc2)csc1NC(=O)/C(C#N)=C/c1ccc(O)c(OC)c1,-32%,28µM*,-35%,5%,?,-5
Nc1nc2ncccn2c1-c1ccc(F)cc1,.,.,1%,.,.,-3
CNc1ccc(Br)cc(C(=O)/C=C/c2cccc(OC)c2OC)c1=O,-10%,2%,11%,20µM*,.,0
NS(=O)(=O)c1ccc(NC(=O)CSc2ncnc3ccccc23)cc1,-3%,-14%,-8%,32µM*,-24%,1
COCCN1C(=O)/C(=C/c2ccc(N3CCCC3)cc2C)SC1=S,-7%,-19%,79µM*,17%,?,3
Cc1ccc2nc(NCc3ccccc3)c3nnnn3c2c1,10%,9%,.,1%,2%,.
Cc1nc2c(C)cccn2c(=O)c1NC(=O)c1ccc2c(c1)OCO2,-12%,2%,-12%,.,12%,2
CC1(C)CC[C@]2(C(=O)O[C@@H]3O[C@H](CO)[C@@H](O)[C@H](O)[C@H]3O)CC[C@]3(C)C(=CCC4[C@@]5(C)CC[C@H](O[C@@H]6O[C@H](C(=O)O)[C@@H](O[C@H]7OC[C@@H](O)[C@@H](O)[C@@H]7O)[C@H](O)[C@H]6O)C(C)(C)C5CC[C@]43C)[C@@H]2C1 (stereo partly drawn),-7%,-5%,-2%,.,-6%,-24
CCOc1ccccc1-n1nnnc1SCC(=O)NC(=O)NCc1ccco1,?,?,-15%[57.1 µM],22µM*,?,.
COc1ccc(-c2oc3ncn4nc(-c5ccccc5Cl)nc4c3c2-c2ccc(OC)cc2)cc1,-3%,-14%,.,10%,-11%,.
SMILES,POLK inh,POLH inh,WRN inhibitor,Pol beta inh,POLI inh,PI5P4K alpha inh
CCc1ccc(N2CC(C(=O)OCc3csc(CC(=O)Nc4ccccc4C)n3)CC2=O)cc1 (stereo not drawn),-20%,-15%,4%,.,-12%,-11
O=C(O)c1ccc2c(c1)C1C=CCC1C(c1ccncc1)N2 (stereo not drawn),-31%,?,5%,?,50%,-4
O=C1CCC/C1=C/Nc1ccc2c(c1)OCO2,-3%,5%,-6%,25µM*,22%,5
CN(C)C(=O)c1ccc(S(=O)(=O)NCc2ccccc2Cl)s1,4%[60.1 µM],-10%,.,-8%,12%,.
O=Cc1ccc(-c2nc3ccccc3s2)o1,-12%,-7%,-16%,-22%,29%,-4
CCOC(=O)N1CCN(C2=C(NS(=O)(=O)c3ccc(NC(C)=O)cc3)C(=O)c3ccccc3C2=O)CC1,-10%,-5%,1%[11.6 µM],?,6.3µM*,0
CCCn1cnc2c(c1=O)c1nc3ccccc3nc1n2CCC1=CCCCC1,.,.,.,34%,.,.
CN1CCc2[nH]c3ccc(C(=O)NN)cc3c2C1,?,-16%,-9%[57.1 µM],40µM*,?,.
COc1cccc(-c2cnc3c(NC=O)cc(-c4cccc(NC(C)=O)c4)cn23)c1,.,.,-8%[57.1 µM],.,.,-77*
Cc1ccc(N2CC(C(=O)Nc3nnc(SCCC4OCCO4)s3)CC2=O)cc1 (stereo not drawn),-11%,?,-30%,6%,35%,-22
O=C(NCc1ccccc1)C(c1cccc2ccccc12)n1c(=O)c(-c2ccco2)nc2ccccc21 (stereo not drawn),.,.,-1%,.,.,?
CC1CCCN(C(=S)SCC(=O)c2cc(Br)cc(Br)c2O)C1 (stereo not drawn),25µM*,-17%,89µM*,16µM*,22µM*,-4
O=c1[nH]cnc2c1ncn2-c1ccc(Cl)cc1,-8%,0%,-29%,.,-7%,1
COc1ccc(/C=C2\SC(N)=NC2=O)cc1,-14%,-14%,-14%,0%,99%,6
O=C(COC(=O)c1ccc(S(=O)(=O)NCc2ccco2)cc1)NCc1ccccc1,?,-14%,-9%,.,?,-16
